TDP1 block – blocks human tyrosyl-DNA phosphodiesterase 1; Potency, µM (titrated, usually from 130 µM), for inactives: at the top dose activity change, negative = inhibition, usual class: inhibitors; Q9NUW8; actives 0.28% (n = 350,000); recombinant TDP1, AlphaScreen DNA substrate cleavage; note: potency is the fitted concentration of half-maximal effect; % is set by controls: 0 for no effect and ±100 for the full control effect; nearly all actives have a fitted effect of over 40% in size
Target sequence (Q9NUW8 whole entry, looked up): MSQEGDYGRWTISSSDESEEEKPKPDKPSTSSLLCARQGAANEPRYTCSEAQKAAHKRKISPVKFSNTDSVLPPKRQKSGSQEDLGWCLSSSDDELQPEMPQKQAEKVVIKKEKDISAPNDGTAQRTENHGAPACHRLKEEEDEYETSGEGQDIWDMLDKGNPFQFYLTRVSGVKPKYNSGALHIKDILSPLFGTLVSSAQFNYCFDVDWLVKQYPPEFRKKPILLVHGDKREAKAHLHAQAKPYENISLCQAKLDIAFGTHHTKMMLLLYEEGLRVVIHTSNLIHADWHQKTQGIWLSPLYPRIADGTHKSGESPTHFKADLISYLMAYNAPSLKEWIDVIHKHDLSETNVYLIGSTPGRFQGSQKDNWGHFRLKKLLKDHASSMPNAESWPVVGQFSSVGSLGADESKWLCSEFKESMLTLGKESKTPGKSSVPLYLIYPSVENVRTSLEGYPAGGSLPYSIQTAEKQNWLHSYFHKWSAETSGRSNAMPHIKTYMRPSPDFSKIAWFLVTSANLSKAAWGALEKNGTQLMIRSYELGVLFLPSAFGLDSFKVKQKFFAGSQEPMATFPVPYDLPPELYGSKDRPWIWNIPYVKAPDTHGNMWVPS
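Recombinant human Tdp1 (E. coli-expressed, 1 nM final) preincubated with compounds 15 min at room temperature, then 5'-biotin/3'-phosphotyrosine-FITC DNA substrate (15 nM final) added for 5 min. AlphaScreen beads (10 ug/ml final) added 10 min; cleavage lowers signal.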
HepG2 viability – HepG2 cytotoxicity, counter-screen for TGF-b inhibitors | actives 0.76% (n = 410,000) | HepG2 CAGA-GFP viability, ATP luminescence, 18 h | Potency, µM (doses to about 46.1 µM), without a hit: top-dose activity change, negative = cytotoxicity, most hits filed as cytotoxic; note: potency is the fitted concentration of half-maximal effect
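CellTiter-Glo luminescence gave cytotoxicity after 18 hours at 37 degrees C. The cells were HepG2 CAGA-GFP in 1% FBS DMEM, stimulated with 500 pg/mL TGF-beta after compound addition. %Activity was normalised to no-cell wells (complete cell-killing) and DMSO (no toxicity), and curves were fitted and classified.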
IL1B secr inh – inhibitors of inflammasome signaling (IL-1 beta secretion). THP-1 LPS/ATP IL-1B secretion, AlphaLISA, 16 h; active compounds read low. activity change, % at 57.5 µM. actives 4.7% (n = 360,000). AID 743279; in the data active = activity change below about -50%; inconclusive = mostly about -30% to -49%; note: % is set by controls: 0 for no effect and ±100 for the full control effect
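THP-1 cells pretreated 1 hr with compounds (up to 57.5 uM final), then stimulated with LPS (250 ng/mL final) plus ATP (1.25 mM final); secreted IL-1B measured by AlphaLISA after 16 hr, decreased signal indicating inhibition.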
TDP1 cell CPT – growth inhibition of DT40 Tdp1-/-;hTDP1 cells with camptothecin (screen for TDP1 inhibitors). chicken DT40 Tdp1-/-;hTDP1 cells + 20 nM CPT, ATP luminescence, 48 h. actives 12% (n = 420,000). AID 686979. Potency, µM (doses to about 46.2 µM), without a hit: at the highest dose activity change, negative = growth inhibition, usual class: inhibitors; note: potency is the fitted concentration of half-maximal effect; % is set by controls: 0 for no effect and ±100 for the full control effect; nearly all actives have a fitted effect of over 55% in size
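Chicken DT40 Tdp1-/- cells complemented with human TDP1, 400 cells/well, exposed to compounds plus 20 nM camptothecin for at least 48 h at 37 C; viability read as ATP content by CellTiter-Glo luminescence.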
TGFb inhibitor – TGF-b pathway inhibition. AID 588855. HepG2 CAGA-GFP TGF-b/SMAD3 reporter, GFP fluorescence, 18 h; TGF-beta stimulated, 500 pg/mL final. Potency, µM (top dose mostly 46.1 µM), for inactives: top-dose activity, negative = inhibition, hits mostly inhibitors. actives 1.2% (n = 410,000); note: potency is the fitted concentration of half-maximal effect; % is set by controls: 0 for no effect and ±100 for the full control effect; nearly all actives have a fitted effect of over 65% in size
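HEPG2 CAGA-GFP reporter cells (1000/well, DMEM with 1% FBS) received compounds, then recombinant TGF-beta at 500 pg/mL final for 18 hours at 37 degrees C. Per-cell GFP summed per well was normalised to unstimulated and stimulated DMSO controls before curve fitting.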
TDP1 cell noCPT – qHTS for Inhibitors of human tyrosyl-DNA phosphodiesterase 1 (TDP1): qHTS in cells in absence of CPT. DT40 Tdp1-/- hTDP1 cells, no CPT, ATP luminescence, 48 h. Potency, µM (titrated, usually from 46.2 µM), for inactives: at the highest dose activity change, negative = growth inhibition, hits mostly inhibitors. actives 15% (n = 420,000). AID 686978, 2013; note: potency is the fitted concentration of half-maximal effect; % is set by controls: 0 for no effect and ±100 for the full control effect; nearly all actives have a fitted effect of over 55% in size
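Stably hTDP1-transfected Tdp1-null chicken DT40 cells were treated with library compounds minus camptothecin and grown for at least 48 hr at 37 °C, after which cellular ATP was quantified by luminescence.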
* = called active by the depositor; i = inactive; ? = inconclusive; . = no result shown; [ ] = remark or other dose. Only some compounds are listed: those with a hit (about 18% of all), similar ones and a draw of the others. Unless noted, calls come from the whole dose curve; as a rule, active = well fitted curve in the direction sought with a large enough effect; inconclusive = small, poorly fitted or top-dose-only effect, or another doubt; inactive = no such curve, though single readings can be large; an effect the other way counts as inactive or inconclusive.

SMILES	TDP1 block	HepG2 viability	IL1B secr inh	TDP1 cell CPT	TGFb inhibitor	TDP1 cell noCPT
Cc1ccc2nc(-c3ccc(Cl)cc3)cc(C(=O)OCC(=O)c3ccccc3)c2c1	0%[12.3 µM]	-19%	.	?	-13%	21µM*
CC(C)[C@H](NC(=O)c1ccccc1Cl)C(=O)OCC(=O)NCc1ccc2c(c1)OCO2	0%	-24%	15	-19%	?	-9%
CCOc1ccc(NC(=O)CN(C)Cc2ccc3c(c2)OCO3)cc1S(=O)(=O)N1CCCC1	5%	-8%	?	?	-12%	?
CCOC(=O)c1ccccc1NC(=O)CN(c1ccccc1OC)S(=O)(=O)c1ccc(C)cc1	5%	-8%	.	?	-28%	12µM*
Cc1ccccc1C(=O)Nc1ccc(C(=O)N/N=C/c2ccc(F)cc2)cc1	-8%	-35%	-12	-9%	?	?
CC1(C(=O)Nc2ccc3c(c2)OCO3)Cc2c(-c3cccc(C(F)(F)F)c3)ccnc2O1 (configuration not stated)	.	-29%	42	4.1µM*	?	3.7µM*
CC(=O)c1c(C)oc2c1C(=O)c1ccccc1C2=O	6%	-92%	35	8.2µM*	7.9µM*	7.3µM*
CCCCOCCCNC(=O)C[C@@H]1C[C@@]2(C(=O)OCC)CCC=C2N(Cc2ccccc2)C1=O	.	.	-4	?	.	?
CCN(CC(=O)Nc1c(F)cccc1F)C(=O)c1ccc(=O)n(Cc2ccccc2)n1	3%	-3%	i	-11%	2%	-7%
CC(C)Cn1ccc(=O)n(CC(C)C)c1=O	-8%	12%	-5	7%	13%	-29%
Cc1cc2ccccc2cc1CN1CCOCC1	-6%	3%	21	1%	-6%	-5%
CCc1cccc(NC(=O)C2CCCN2S(=O)(=O)c2ccc3nc(-c4ccccc4)[nH]c3c2)c1 (configuration not stated)	8%	-23%	.	7.3µM*	?	8.2µM*
O=S(=O)(Cc1cc(-c2ccccc2Cl)no1)c1ccccc1	-1%	-16%	-16	-25%	10%	-16%
COc1ccccc1-c1nnc(SCc2ccccn2)n1C	6%	-1%	-11	9%	4%	8%
CN=c1scc(C)n1/N=C/c1cc(Br)c(O)c(Br)c1	7%	1%	32	4%	11%	-24%
Cc1cccc(N2CCN(C(=O)CN3CCOc4ccccc43)CC2C)c1 (configuration not stated)	4%	-20%	-24	23µM*	-7%	?
CCOc1ccc(N2Cc3ccccc3C2)cc1	8%	-1%	6	-20%	?	?
COC(=O)C1(CC2CC(c3ccncc3)=NO2)CCN(C(=O)OC(C)(C)C)CC1 (configuration not stated)	0%	2%	8	?	-2%	21µM*
COc1ccccc1CNC(=O)CSCc1cnn(-c2ccccc2)c1-n1cccc1	5%	-23%	-17	?	?	16µM*
CCN1CCN(c2ccc(S(=O)(=O)N3CCCCC3)cc2NC(=O)COc2ccc(Cl)cc2)CC1	.	5%	-26	?	-2%	?
CCCCn1c(-c2cccc3ccccc23)nc2cc3[nH]c(=O)c(C(C)C)nc3cc21	.	-28%	-13	?	?	16µM*
OC[C@H]1OC([S-])[C@H](O)[C@@H](O)[C@@H]1O.[Au+] (some centres not stated)	.	.	.	24µM*	.	-86%
COc1ccc2cc(C(=O)C3CCCN(C(=O)C4=NN(C)C(=O)CC4)C3)ccc2c1 (configuration not stated)	4%	8%	8	-26%	3%	?
CC1CN(C(=O)c2cc3c(=O)n4ccccc4nc3n2C)CC(C)O1 (configuration not stated)	0%	-10%	10	13%	0%	-6%
O=C(CCN1C(=O)CC1c1ccco1)N1CCOCC1 (configuration not stated)	.	0%	16	3%	5%	-6%
SMILES	TDP1 block	HepG2 viability	IL1B secr inh	TDP1 cell CPT	TGFb inhibitor	TDP1 cell noCPT
COc1ccc(C(=O)NCCCN2CCOCC2)cc1OC	0%	-9%	12	0%	-3%	-22%
NC(CCc1ccccc1)c1csc(Nc2ccc(C(=O)NCCCO)cn2)n1 (configuration not stated)	.	-8%	-20	-29%	16%	-22%
CCN(CC)CCNS(=O)(=O)c1ccc2c3c(cccc13)C(=O)N2	0%	0%	-2	?	?	15µM*
O=C(Nc1ccccc1C(=O)NCc1ccccc1)C1=CSCCO1	3%	1%	-1	-8%	-12%	-28%
CCOc1ccc(CN(C)C(=O)CCl)cc1	-5%	-85%	-102*	2.9µM*	?	2.9µM*
CCNC(=S)/N=C(/Nc1ccc(OC)cc1)Nc1nc(C)cc(C)n1	-5%	11%	26	23µM*	-4%	21µM*
Cc1ccccc1OCC(=O)Nc1ccc(N2CCN(C(=O)c3ccco3)CC2)cc1	5%	-24%	?	?	-11%	21µM*
Cc1cc(Cl)ccc1OCC(=O)N1CCCCC1	6%	29%	-5	-4%	?	-22%
COc1ccc(C(OC(=O)c2cccs2)C(=O)NCC2CCCO2)cc1 (configuration not stated)	8%	-3%	-59*	3.7µM*	-1%	-2%
O=S(=O)(c1ccccc1)N1CCN(c2nc(-c3ccc(F)cc3)nc3cc(Cl)ccc23)CC1	1%	-8%	.	.	-3%	.
COc1cc(OC)cc(C2=Cc3ccccc3C(CC(=O)c3ccco3)N2c2ccc(-c3cccnc3)cc2)c1 (configuration not stated)	.	.	9	?	.	18µM*

Assay outcomes: PubChem, National Center for Advancing Translational Sciences (NCATS)
